# Data published in the supplement of paper PMC12819154, “High-throughput peptide-centric local stability assay extends protein–ligand identification to membrane proteins, tissues and bacteria” (Nature Structural & Molecular Biology, 2025).
# Compound: Nc1ncnc2c1ncn2[C@@H]1O[C@H](COP(=O)(O)OP(=O)(O)OP(=O)(O)O)[C@@H](O)[C@H]1O [adenosine 5'-triphosphate]
# Assay: log2 fold change of tryptic peptide abundance, ligand vs vehicle (limited proteolysis) (log2 ratio); higher = more trypsin-susceptible (destabilized)
# Settings: ligand concentration: 5 mM; sample: E. coli desalted lysate; replicate design: treated before aliquoting
# Method: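 HT-PELSA: desalted E. coli K-12 BW25113 lysate (with 12 mM MgCl2) incubated with 5 mM ATP (pH 7) or water for 30 min at 25 C, then a 4 min trypsin pulse at 22 C. Peptides were quantified by DIA-MS (4 replicates). Value is the peptide log2 fold change (treated/control); negative = stabilized. Scale: negative = ligand-stabilized region.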
# 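Further: lysate desalted by size exclusion to strip endogenous ATP, peptide intensities built from DIA-NN precursor signals, and peptides missing any value discarded before comparison.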
# Sequence of UniProt P0DPP7 (P0DPP7 whole entry): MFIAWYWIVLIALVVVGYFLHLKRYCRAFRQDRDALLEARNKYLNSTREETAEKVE
# Sequence of UniProt P15082 (P15082 whole entry): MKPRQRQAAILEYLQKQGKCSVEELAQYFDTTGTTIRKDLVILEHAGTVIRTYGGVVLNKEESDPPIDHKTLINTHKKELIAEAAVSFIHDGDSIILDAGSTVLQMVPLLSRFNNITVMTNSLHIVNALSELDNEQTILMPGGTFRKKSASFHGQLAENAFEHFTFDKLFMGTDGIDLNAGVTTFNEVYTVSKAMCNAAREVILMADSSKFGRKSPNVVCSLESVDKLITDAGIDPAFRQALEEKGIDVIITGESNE
# Sequence of UniProt P24188 (P24188 whole entry): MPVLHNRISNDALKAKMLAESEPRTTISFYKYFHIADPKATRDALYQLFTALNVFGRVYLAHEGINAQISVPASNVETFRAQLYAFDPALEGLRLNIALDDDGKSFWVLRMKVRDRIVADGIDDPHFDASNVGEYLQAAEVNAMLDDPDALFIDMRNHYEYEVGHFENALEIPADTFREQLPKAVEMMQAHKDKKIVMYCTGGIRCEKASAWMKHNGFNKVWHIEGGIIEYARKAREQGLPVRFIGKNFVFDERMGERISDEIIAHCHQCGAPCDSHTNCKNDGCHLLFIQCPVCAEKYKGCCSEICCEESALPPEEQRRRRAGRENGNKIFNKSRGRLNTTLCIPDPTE
# Sequence of UniProt P36999 (P36999 whole entry): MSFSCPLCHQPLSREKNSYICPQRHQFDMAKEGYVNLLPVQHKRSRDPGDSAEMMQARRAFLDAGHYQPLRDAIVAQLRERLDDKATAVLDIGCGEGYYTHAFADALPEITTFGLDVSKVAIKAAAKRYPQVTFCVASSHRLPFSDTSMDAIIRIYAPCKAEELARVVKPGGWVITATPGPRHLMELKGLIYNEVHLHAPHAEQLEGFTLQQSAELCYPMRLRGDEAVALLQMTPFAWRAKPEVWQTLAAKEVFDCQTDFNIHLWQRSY
# Sequence of UniProt P36929 (P36929 whole entry): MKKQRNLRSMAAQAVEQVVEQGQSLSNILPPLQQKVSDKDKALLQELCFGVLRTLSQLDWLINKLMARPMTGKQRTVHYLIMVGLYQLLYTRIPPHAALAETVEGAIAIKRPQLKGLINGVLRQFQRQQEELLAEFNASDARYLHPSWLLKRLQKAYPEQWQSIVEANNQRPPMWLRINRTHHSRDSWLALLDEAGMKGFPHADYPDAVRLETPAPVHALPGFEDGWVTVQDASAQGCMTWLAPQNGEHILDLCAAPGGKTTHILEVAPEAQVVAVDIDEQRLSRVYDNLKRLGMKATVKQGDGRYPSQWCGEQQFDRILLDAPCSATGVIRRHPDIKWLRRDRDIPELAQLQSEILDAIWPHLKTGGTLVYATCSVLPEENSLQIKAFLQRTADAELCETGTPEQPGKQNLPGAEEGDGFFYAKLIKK
# Sequence of UniProt P07118 (P07118 whole entry): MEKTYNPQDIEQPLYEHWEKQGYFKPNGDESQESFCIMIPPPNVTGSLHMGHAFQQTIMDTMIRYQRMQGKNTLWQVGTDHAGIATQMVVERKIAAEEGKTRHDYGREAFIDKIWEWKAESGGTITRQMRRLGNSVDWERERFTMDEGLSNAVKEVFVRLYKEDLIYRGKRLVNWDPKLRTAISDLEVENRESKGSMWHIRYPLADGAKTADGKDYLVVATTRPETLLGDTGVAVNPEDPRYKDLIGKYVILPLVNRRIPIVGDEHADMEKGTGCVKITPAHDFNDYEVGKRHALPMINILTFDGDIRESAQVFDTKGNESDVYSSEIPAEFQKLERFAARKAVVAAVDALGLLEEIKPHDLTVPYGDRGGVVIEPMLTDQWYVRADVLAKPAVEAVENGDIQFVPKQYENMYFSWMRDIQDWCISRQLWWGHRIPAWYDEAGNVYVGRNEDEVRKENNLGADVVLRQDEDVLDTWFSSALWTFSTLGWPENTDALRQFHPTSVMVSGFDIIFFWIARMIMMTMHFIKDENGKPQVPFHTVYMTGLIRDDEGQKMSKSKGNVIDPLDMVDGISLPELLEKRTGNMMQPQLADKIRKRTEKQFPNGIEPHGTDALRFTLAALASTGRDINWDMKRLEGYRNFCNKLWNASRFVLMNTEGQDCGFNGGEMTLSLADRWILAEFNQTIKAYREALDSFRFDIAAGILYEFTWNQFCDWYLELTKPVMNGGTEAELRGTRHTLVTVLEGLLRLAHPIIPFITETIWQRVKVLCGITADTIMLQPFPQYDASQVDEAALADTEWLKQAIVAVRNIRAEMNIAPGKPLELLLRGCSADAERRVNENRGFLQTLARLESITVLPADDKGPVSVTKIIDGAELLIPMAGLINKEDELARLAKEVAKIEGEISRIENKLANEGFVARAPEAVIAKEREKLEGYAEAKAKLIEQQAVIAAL
# Sequence of UniProt P64554 (P64554 whole entry): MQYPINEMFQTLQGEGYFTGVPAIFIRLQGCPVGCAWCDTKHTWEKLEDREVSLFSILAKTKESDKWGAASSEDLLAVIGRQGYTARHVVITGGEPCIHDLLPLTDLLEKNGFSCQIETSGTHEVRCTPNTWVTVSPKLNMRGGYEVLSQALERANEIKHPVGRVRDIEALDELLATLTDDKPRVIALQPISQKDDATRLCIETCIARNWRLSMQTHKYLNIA
# Sequence of UniProt P0A959 (P0A959 whole entry): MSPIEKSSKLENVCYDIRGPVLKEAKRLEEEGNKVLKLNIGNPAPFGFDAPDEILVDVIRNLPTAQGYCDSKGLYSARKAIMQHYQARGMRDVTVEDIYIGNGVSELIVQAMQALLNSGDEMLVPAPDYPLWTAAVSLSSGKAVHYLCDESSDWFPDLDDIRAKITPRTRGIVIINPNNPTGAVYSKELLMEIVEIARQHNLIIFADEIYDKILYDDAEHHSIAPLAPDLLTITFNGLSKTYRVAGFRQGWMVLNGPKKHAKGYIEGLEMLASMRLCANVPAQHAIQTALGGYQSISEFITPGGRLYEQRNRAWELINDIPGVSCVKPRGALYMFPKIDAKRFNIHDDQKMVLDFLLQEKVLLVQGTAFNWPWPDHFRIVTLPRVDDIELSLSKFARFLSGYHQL
# Sequence of UniProt P43340 (P43340 whole entry): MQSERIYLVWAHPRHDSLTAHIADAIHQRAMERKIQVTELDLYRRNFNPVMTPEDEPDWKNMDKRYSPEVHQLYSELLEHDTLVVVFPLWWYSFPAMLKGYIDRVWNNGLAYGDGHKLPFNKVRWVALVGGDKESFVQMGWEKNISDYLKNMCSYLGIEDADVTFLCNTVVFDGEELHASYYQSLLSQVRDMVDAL
# Sequence of UniProt P0AA37 (P0AA37 whole entry): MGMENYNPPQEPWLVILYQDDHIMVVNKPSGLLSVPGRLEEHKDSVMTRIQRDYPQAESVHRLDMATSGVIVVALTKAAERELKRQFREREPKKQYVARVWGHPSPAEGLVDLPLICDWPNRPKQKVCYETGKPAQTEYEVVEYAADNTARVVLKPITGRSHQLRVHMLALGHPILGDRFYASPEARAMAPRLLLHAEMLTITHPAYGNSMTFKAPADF
# Sequence of UniProt P10121 (P10121 whole entry): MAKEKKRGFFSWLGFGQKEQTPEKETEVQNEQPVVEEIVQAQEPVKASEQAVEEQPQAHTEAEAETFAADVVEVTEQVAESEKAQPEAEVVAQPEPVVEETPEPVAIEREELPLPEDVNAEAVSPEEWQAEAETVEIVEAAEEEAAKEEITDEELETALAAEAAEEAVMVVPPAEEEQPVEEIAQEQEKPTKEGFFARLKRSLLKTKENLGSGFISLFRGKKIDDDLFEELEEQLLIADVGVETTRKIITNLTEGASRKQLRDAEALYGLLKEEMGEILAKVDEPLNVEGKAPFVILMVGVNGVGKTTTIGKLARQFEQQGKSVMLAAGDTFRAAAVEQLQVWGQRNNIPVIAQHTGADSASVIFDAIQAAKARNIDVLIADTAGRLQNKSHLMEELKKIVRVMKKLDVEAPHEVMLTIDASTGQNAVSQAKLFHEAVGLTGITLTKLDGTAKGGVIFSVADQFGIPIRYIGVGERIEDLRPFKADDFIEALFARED
# Sequence of UniProt P29013 (P29013 whole entry): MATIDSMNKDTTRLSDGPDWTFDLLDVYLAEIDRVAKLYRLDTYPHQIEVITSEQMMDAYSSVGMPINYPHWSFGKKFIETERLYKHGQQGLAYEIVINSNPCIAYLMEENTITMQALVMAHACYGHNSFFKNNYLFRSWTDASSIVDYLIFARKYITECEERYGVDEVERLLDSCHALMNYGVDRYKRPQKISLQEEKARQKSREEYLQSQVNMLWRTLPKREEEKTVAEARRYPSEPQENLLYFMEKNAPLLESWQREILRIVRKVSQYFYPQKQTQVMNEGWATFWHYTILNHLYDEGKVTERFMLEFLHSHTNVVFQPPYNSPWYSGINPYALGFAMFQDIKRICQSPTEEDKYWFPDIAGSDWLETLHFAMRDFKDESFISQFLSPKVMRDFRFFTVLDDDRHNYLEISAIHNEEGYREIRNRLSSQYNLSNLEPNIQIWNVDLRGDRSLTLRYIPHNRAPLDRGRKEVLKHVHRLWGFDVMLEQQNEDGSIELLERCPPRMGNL
# Sequence of UniProt P51024 (P51024 whole entry): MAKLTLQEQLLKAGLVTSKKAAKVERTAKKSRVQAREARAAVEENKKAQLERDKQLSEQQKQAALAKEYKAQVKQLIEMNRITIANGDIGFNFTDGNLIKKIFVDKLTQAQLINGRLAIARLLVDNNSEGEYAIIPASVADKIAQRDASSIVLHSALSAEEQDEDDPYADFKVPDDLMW
# Sequence of UniProt P52598 (P52598 whole entry): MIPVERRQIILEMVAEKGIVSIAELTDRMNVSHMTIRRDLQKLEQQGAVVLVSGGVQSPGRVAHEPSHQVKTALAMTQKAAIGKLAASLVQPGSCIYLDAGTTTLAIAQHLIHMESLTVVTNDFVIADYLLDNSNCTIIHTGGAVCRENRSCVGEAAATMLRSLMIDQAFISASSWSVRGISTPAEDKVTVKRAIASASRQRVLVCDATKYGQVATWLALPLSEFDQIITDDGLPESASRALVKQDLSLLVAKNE
row,Target,log2 fold change
1,"UniProt P45522 (peptide sequence: TLVTLGMHPHQAQR, peptide start residue: 530)",0.604
2,"UniProt P52612 (peptide sequence: DRGQHVLLIMDSLTR, peptide start residue: 262)",-1.35
3,"UniProt P64554 (peptide sequence: NGFSCQIETSGTHEVR, peptide start residue: 111)",-0.431
4,"UniProt P36999 (peptide sequence: RYPQVTFCVASSHR, peptide start residue: 128)",-0.656
5,"UniProt P17169 (peptide sequence: LKSNIEEVR, peptide start residue: 530)",-0.459
6,"UniProt P24188 (peptide sequence: NHYEYEVGHFENALEIPADTFR, peptide start residue: 157)",0.32
7,"UniProt P21866 (peptide sequence: RHSATTAPDPLVK, peptide start residue: 118)",1.65
8,"UniProt P09029 (peptide sequence: DVFPIIADR, peptide start residue: 72)",-2.73
9,"UniProt P12282 (peptide sequence: QTLHSDATVGQPK, peptide start residue: 74)",-1.54
10,"UniProt P0A7D4 (peptide sequence: EMKELEDR, peptide start residue: 83)",-1.78
11,"UniProt P36929 (peptide sequence: VYDNLKR, peptide start residue: 286)",-1.2
12,"UniProt P27550 (peptide sequence: IAEAAVVGIPHNIK, peptide start residue: 542)",-2.61
13,"UniProt P37313 (peptide sequence: GTKDQIFNNPR, peptide start residue: 244)",1.01
14,"UniProt P27129 (peptide sequence: DVEPMQEK, peptide start residue: 157)",-0.645
15,"UniProt P37647 (peptide sequence: LTGGSAEDAAK, peptide start residue: 275)",-1.34
16,"UniProt P0AAC4 (peptide sequence: SDSIVQPR, peptide start residue: 7)",-0.368
17,"UniProt P0AA37 (peptide sequence: LLLHAEMLTITHPAYGNSMTFK, peptide start residue: 193)",-0.465
18,"UniProt P51024 (peptide sequence: QLIEMNR, peptide start residue: 75)",-0.359
19,"UniProt P31455 (peptide sequence: AYPGLVNVPR, peptide start residue: 290)",-1.05
20,"UniProt P02916 (peptide sequence: ETTAQPEGER, peptide start residue: 161)",0.465

row,Target,log2 fold change
1,"UniProt P25742 (peptide sequence: SFTHLAPIHGTHIVER, peptide start residue: 116)",-1.07
2,"UniProt P76245 (peptide sequence: TPFVAHPALHS, peptide start residue: 331)",1.1
3,"UniProt P31142 (peptide sequence: GHIPGALNVPWTELVR, peptide start residue: 194)",-0.763
4,"UniProt P45579 (peptide sequence: VAAAHAVHNGLTVLPQTEK, peptide start residue: 253)",0.992
5,"UniProt P43340 (peptide sequence: KIQVTELDLYRR, peptide start residue: 34)",1.23
6,"UniProt P00550 (peptide sequence: GASPLSAGDVTNDLSHVRK, peptide start residue: 361)",0.413
7,"UniProt P00561 (peptide sequence: NKHIDLR, peptide start residue: 493)",1.32
8,"UniProt P15082 (peptide sequence: QRQAAILEYLQK, peptide start residue: 5)",2.18
9,"UniProt P27298 (peptide sequence: DGDHYATLNTAQK, peptide start residue: 115)",1.13
10,"UniProt P26281 (peptide sequence: ALGDIPESHILTVSSFYR, peptide start residue: 25)",-3.29
11,"UniProt P52598 (peptide sequence: SCVGEAAATMLR, peptide start residue: 151)",-0.421
12,"UniProt P30844 (peptide sequence: NLVENAHR, peptide start residue: 260)",-1.02
13,"UniProt P0A959 (peptide sequence: QGWMVLNGPKKHAK, peptide start residue: 249)",1.18
14,"UniProt P10121 (peptide sequence: KRGFFSWLGFGQK, peptide start residue: 6)",0.814
15,"UniProt P32143 (peptide sequence: AGIPDCDQTR, peptide start residue: 282)",-2.48
16,"UniProt P29013 (peptide sequence: SREEYLQSQVNMLWR, peptide start residue: 204)",-0.636
17,"UniProt P07118 (peptide sequence: TGNMMQPQLADKIR, peptide start residue: 582)",2.07
18,"UniProt P28861 (peptide sequence: ETAAGSLTGR, peptide start residue: 175)",-1.31
19,"UniProt P26646 (peptide sequence: ESTHEYLK, peptide start residue: 181)",0.217
20,"UniProt P0DPP7 (peptide sequence: NKYLNSTR, peptide start residue: 41)",0.633
